The list is not random: actives were taken first. Their share in the collection is about 6.7%.
BoNT-A LC inh2 = BoNT/A light chain protease inhibitors, primary screen, biochemical, flow cytometry, MLPCN library; hit rate 0.17% among 360,000; multiplex microsphere protease substrate cleavage; inhibition, % at 10 µM; Botulinum neurotoxin type A light chain protease (Clostridium botulinum A str. ATCC 3502); in the data active = inhibition above about 30%
Anthrax LF prot = Bacillus anthracis LF protease inhibitors, primary screen, biochemical, multiplex microsphere, MLPCN library. Lethal factor (Bacillus anthracis), P15917. inhibition, % at 10 µM. hit rate 0.12% among 360,000. multiplex microsphere protease cleavage assay; in the data active = inhibition above about 30%
Target sequence (P15917 whole entry, looked up): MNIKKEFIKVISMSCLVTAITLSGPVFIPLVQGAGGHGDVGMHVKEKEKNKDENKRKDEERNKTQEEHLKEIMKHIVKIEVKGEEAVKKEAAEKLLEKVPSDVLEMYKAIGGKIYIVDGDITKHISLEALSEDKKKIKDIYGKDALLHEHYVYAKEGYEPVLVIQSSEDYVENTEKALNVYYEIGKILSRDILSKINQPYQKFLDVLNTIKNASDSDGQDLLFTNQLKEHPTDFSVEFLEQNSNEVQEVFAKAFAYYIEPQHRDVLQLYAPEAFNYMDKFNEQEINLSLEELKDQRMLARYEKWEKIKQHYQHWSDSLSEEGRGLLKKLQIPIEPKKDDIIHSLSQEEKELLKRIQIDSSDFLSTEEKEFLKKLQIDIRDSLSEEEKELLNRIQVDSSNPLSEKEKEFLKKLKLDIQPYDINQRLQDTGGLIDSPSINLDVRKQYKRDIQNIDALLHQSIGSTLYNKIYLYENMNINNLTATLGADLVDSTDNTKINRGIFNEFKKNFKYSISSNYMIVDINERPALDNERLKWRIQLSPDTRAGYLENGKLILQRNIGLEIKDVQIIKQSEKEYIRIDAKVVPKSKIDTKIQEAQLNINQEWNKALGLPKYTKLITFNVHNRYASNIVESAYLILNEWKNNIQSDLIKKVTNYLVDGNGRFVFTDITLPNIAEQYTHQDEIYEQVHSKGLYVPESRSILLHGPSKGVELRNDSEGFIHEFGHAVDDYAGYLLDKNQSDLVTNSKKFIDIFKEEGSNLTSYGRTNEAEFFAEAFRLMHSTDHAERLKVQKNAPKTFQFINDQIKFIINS
Bead autofluor = counter-screen for toxin protease inhibitors: compound fluorescence; compound autofluorescence counterscreen, microsphere flow cytometry; hits give high values; fluorescence intensity (concentration not given with the values); hit rate 3.1% among 360,000; in the data active = fluorescence intensity above about 16000
BoNT-F LC inh = BoNT/F light chain protease inhibitors, primary screen, biochemical, flow cytometry, MLPCN library; Multiplex microsphere protease cleavage assay; hit rate 0.22% among 360,000; inhibition, % at 10 µM; Botulinum neurotoxin type F light chain protease (Clostridium botulinum); in the data active = inhibition above about 35%, passing the limit was not always enough
GDH-TPI counter-1 = GDH-TPI coupling enzyme inhibitors, primary screen, artefact control for M. tuberculosis FBA inhibitor project, biochemical, absorbance, full deck | GDH-TPI coupled enzyme counterscreen, NADH absorbance | inhibition, % at 4.8 µM | hit rate 1.2% among 360,000 | AID 588335, 2011; in the data active = inhibition above about 30%
FBA Mtb inh = Mtb FBA enzyme inhibitors, primary screen, biochemical, fluorescence, strain H37Rv. purified M. tuberculosis FBA, fluorescence read-out. inhibition, % at 1 µM. hit rate 2.3% among 360,000
Mtb FBA confirm = M. tuberculosis aldolase blockers, biochemical, fluorescence, strain H37Rv, confirmation. shares compounds with FBA Mtb inh. purified M. tuberculosis FBA, fluorescence read-out. inhibition, % at 1 µM. AID 651616, 2012. hit rate 78% among 5,600
GDH-TPI counter-2 = GDH-TPI coupling enzyme inhibitors, artefact control for M. tuberculosis FBA inhibitor project, biochemical, fluorescence, high throughput. GDH-TPI coupled enzyme counterscreen. shares compounds with FBA Mtb inh. inhibition, % at 1 µM. AID 652141, 2013. hit rate 81% among 5,600; in the data active = inhibition above about 10%
GDH-TPI DR = GDH-TPI coupling enzyme inhibitors, dose response, artefact control for M. tuberculosis FBA inhibitor project, biochemical, fluorescence, IC50. shares compounds with FBA Mtb inh. GDH-TPI coupled enzyme assay, artifact counterscreen. IC50, µM. hit rate 79% among 170; call rule not given here
Large screens that a line does not name were inactive (follow-up assays come after a bar, where shown). Rule as the data show it, unless noted: active = inhibition above about 27%; inactive = the rest.

COc1ccc(-c2cc(=O)oc3c(C)c(OCC(=O)N[C@@H](Cc4ccc(O)cc4)C(=O)O)ccc23)cc1	none
O=c1cc(CN2CC=C(c3ccccc3)CC2)c2c(ccc3ccccc32)o1	FBA Mtb inh 94 | Mtb FBA confirm 114 | GDH-TPI counter-2 100
CC1=CC=CN2CC(O)CN=C12 (stereo unspecified)	FBA Mtb inh 30.4 | Mtb FBA confirm active | GDH-TPI counter-2 active
CN1CCc2c(sc3nc(SCC(=O)N4CCOCC4)nc(N)c23)C1	FBA Mtb inh 53.9 | Mtb FBA confirm inactive | GDH-TPI counter-2 inactive
O=C(O)c1ccccc1NC(=O)N1CCOCC1	FBA Mtb inh 32 | Mtb FBA confirm 112 | GDH-TPI counter-2 90
CC(C)=CCOc1ccc2ccc(=O)oc2c1	FBA Mtb inh 65 | Mtb FBA confirm 60 | GDH-TPI counter-2 50
C[C@H](O)C(=O)C1=Nc2c(nc(N)[nH]c2=O)NC1	FBA Mtb inh 27 | Mtb FBA confirm 41 | GDH-TPI counter-2 33
COCCCNC(=O)Cc1c(C)c2c(cc(C)c3c(C(C)(C)C)coc32)oc1=O	FBA Mtb inh 36 | Mtb FBA confirm 62 | GDH-TPI counter-2 54
COc1ccc2c(COC(=O)CCS(=O)(=O)c3ccc(C)cc3)cc(=O)oc2c1	FBA Mtb inh 107 | Mtb FBA confirm 30 | GDH-TPI counter-2 26
CCc1ccc(C(O)c2ncc(-c3ccc(C(F)(F)F)cc3)[nH]2)cc1 (stereo unspecified)	none
CN1C(=O)c2ccccc2N(C)C1c1ccc2c(c1)OCO2 (stereo unspecified)	FBA Mtb inh 101 | Mtb FBA confirm 63 | GDH-TPI counter-2 39
Cc1cc(C)c2c(N)c3ccccc3nc2n1	FBA Mtb inh 70 | Mtb FBA confirm 181 | GDH-TPI counter-2 143
CN1C(=O)CSc2ccc(NC(=O)NCc3ccco3)cc21	none
CCc1cc(=O)oc2cc(OCC(=O)N3CCC[C@H]3C(=O)O)ccc12	FBA Mtb inh 35 | Mtb FBA confirm active | GDH-TPI counter-2 active
CCOc1ccc2nc(NCCNC(=O)C(C)C)c(C)cc2c1	FBA Mtb inh 35.3 | Mtb FBA confirm 85.8 | GDH-TPI counter-2 65.9
O=C(/C(=C\c1ccccc1)c1nc2ccccc2[nH]1)c1ccc(Cl)cc1	none
CCCCc1c(C)[nH]c2nc3ccccc3n2c1=O	none
CCSc1nc(-c2ccc(OC)cc2)ccc1C#N	FBA Mtb inh 42.3 | Mtb FBA confirm 83.9 | GDH-TPI counter-2 80.2
COc1ccc(-c2nnc3ccc(SCC(=O)N4CCOCC4)nn23)cc1	none
Cc1ccccc1C(=O)N1CCN(c2ccc(N3CCOCC3)nn2)CC1	FBA Mtb inh 37 | Mtb FBA confirm 56 | GDH-TPI counter-2 43
CCCOc1c(Br)cc(C2C3=C(CCCC3=O)N(CC)C3=C2C(=O)CCC3)cc1OC	FBA Mtb inh 31.1 | Mtb FBA confirm 30.1 | GDH-TPI counter-2 35.3
